Fam108B counter: counter-screen for RBBP9 inhibitors: inhibitors of mouse Fam108B; recombinant Fam108B, FP-Rh probe fluorescence polarization; inhibition, % at 9.51 µM; 300,000 compounds, 0.33% hits; AID 1947;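 active = inhibition above the screen mean inhibition plus 3 SD, computed separately per campaign, cut at about 18% in these data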;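 also: inhibitors lower polarization as less probe binds the enzyme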
PREPL inh: human PREPL enzyme inhibition. Q4J6C6. recombinant PREPL, fluorescence polarization activity-based probe. inhibition, % at 5.96 µM. 320,000 compounds, 0.68% hits. AID 2751;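 also: 0% = enzyme with DMSO and 100% = wells lacking enzyme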
PME-1 inh: blocks human protein phosphatase methylesterase 1 | Q9Y570 | recombinant PME-1, FP-Rh probe fluorescence polarization | inhibition, % at 5.9 µM | 320,000 compounds, 0.53% hits;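 active = inhibition above the campaign mean of all compounds plus 3 SD, cut at about 26% in these data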;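 also: competitive labeling of PME-1 active site by serine hydrolase directed probe; 0% = PME-1 with DMSO and 100% = wells lacking PME-1 enzyme; inhibitors block probe labeling so polarization falls and inhibition rises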
LYPLA2 counter: LYPLA2 (human) inhibition in PME1 counter-screen; recombinant LYPLA2, FP-Rh probe fluorescence polarization; inhibition, % at 5.9 µM; 320,000 compounds, 0.38% hits; AID 2177;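 active = inhibition above the screen-wide mean plus 3 SD, limit set per campaign, cut at about 26% in these data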;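 also: 0% = LYPLA2 with DMSO and 100% = wells lacking LYPLA2 enzyme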
LYPLA1 inh: LYPLA1 (human) inhibition in PME1 counter-screen | recombinant LYPLA1, FP-Rh probe fluorescence polarization | inhibition, % at 5.9 µM | AID 2174 | O75608 | 320,000 compounds, 0.16% hits;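 active = inhibition above the mean of all tested compounds plus 3 SD, set per campaign, cut at about 14% in these data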;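 also: inhibitors block serine hydrolase probe labeling of LYPLA1 so polarization falls; 0% = enzyme with DMSO and 100% = wells lacking LYPLA1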
PREPL inh cf: human PREPL inhibition, confirmation | AID 2803 | 2,000 compounds, 67% hits | shares compounds with PREPL inh | recombinant PREPL, fluorescence polarization activity probe | inhibition, % at 5.96 µM;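 also: 0% = protein with DMSO and 100% = wells lacking protein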
The depositor's hits bear a star; nt = not tested or not shown. In the library only some 1.3% were active in any assay of this set; here they are far more common. Rule as the data show it, unless noted: active = inhibition above about 43%; inactive = the rest.

SMILES	Fam108B counter	PREPL inh	PME-1 inh	LYPLA2 counter	LYPLA1 inh	PREPL inh cf
CCC[C@@H](CN1CCC[C@H]1CN1C(N)=NC[C@H]1C(C)C)N1C[C@@H](Cc2ccccc2)N(CCCC2CCCC2)C1=N	nt	57*	nt	nt	nt	55*
CCN1C(=O)[C@H]2[C@@H](c3ccc(-c4ccc(Cl)c(Cl)c4)cc3)N[C@@](C)(C(=O)OC)[C@H]2C1=O	-2	46*	-8	22	9	43
CC(Oc1ccccc1)C(=O)N1CCN=C1SCc1ccc(F)cc1 (centres undefined)	-3	-4	-6	-7	-1	nt
COc1ccc(-n2c(-c3ccccc3)cc3c2CCCC3=O)cc1	1	49*	15	-1	0	41
COc1ccc(S(=O)(=O)N2C(=O)/C(=C3\SC(N)=NC3=O)c3ccccc32)cc1	6	10	6	0	2	nt
CCOC(=O)C1CCCN(C(=S)NC2CCCC2)C1 (centres undefined)	2	3	1	3	2	nt
Cc1ccn2c(Nc3ccccc3)c(-c3ccccn3)nc2c1	1	67*	7	-3	-1	63*
Cc1ccc(C(=O)N2CCC(C(=O)NC3CCCC3)CC2)cc1	1	8	4	1	0	nt
Cc1cc(OCCCC(=O)Nc2cccc(-n3cnnn3)c2)ccc1Cl	-7	-12	-11	-2	-6	nt
C=C1c2cccc(O)c2C(=O)C2C(=O)[C@]3(O)C(=O)C(C(N)=O)C(=O)[C@@H](N(C)C)[C@@H]3[C@@H](O)[C@H]12 (some centres undefined)	nt	62*	nt	nt	nt	2
NC(=O)C1CC(=O)N(c2ccc(OCc3ccc(Cl)cc3Cl)cc2)C1 (centres undefined)	1	47*	2	-1	6	43
C[C@H]1c2cccc(O)c2C(O)=C2C(=O)[C@]3(O)C(O)=C(C(N)=O)C(=O)[C@@H](N(C)C)C3[C@@H](O)C21 (some centres undefined)	3	2	0	1	1	nt
COc1ccc(NCc2nc3ccccc3n2CCOc2ccc(C)cc2)cc1	3	62*	11	7	-7	60*
O=C(COc1ccc(F)c(Cl)c1)Nc1ccc(N2CCOCC2)cc1	nt	56*	nt	nt	nt	55*
COc1cc(C2CC(=O)Oc3c(C(CCN4CCCC(C)C4)c4ccc(N(C)C)cc4)c(OC)cc(OC)c32)cc(OC)c1OC (centres undefined)	-4	46*	-1	3	-2	52*
Cc1c(CN(C)C)c2c(n1Cc1ccccc1)C(=O)c1ccc(Br)cc1-2	4	54*	8	4	2	50*
Cc1cccc(C)c1NC(=O)COC(=O)c1ccccc1Nc1ccccc1	-3	2	-3	-7	-3	nt
COc1ccc(CCNC(=O)c2cc([N+](=O)[O-])ccc2N2CCOCC2)cc1	9	6	-2	0	1	nt
O=C(O)c1cccc(N2C(=O)c3ccc4c5c(ccc(c35)C2=O)C(=O)N(c2cccc(C(=O)O)c2)C4=O)c1	5	5	8	6	4	nt
Cn1c(NN)nc2ccccc2c1=O	2	45*	0	7	1	26
O=C(CN1C(=O)NC2(CCCc3ccccc32)C1=O)NCC(F)(F)F (centres undefined)	2	1	-1	-6	-1	nt
O=C(C[n+]1cc(-c2ccccc2)n2c1CCCCC2)c1ccc(Br)cc1	-3	54*	-4	4	5	26
CC(C)c1onc(C(=O)NC2CCCCC2)c1[N+](=O)[O-]	0	8	1	3	2	nt
Cc1cccc(N2CCN(C(=S)Nc3ccc4nc(N5CCOCC5)cc(C)c4c3)CC2C)c1 (centres undefined)	-4	43*	5	4	3	16
O=C(O)COc1ccccc1/C=N/NC(=O)CSc1nc2ccccc2n1Cc1ccc(Cl)cc1	-3	-36	-1	-10	-8	nt
SMILES	Fam108B counter	PREPL inh	PME-1 inh	LYPLA2 counter	LYPLA1 inh	PREPL inh cf
C#CCOCCOCCOCCNc1nc(N2CCN(C(=O)CCCCCCCCCCNC(=O)[C@H](CCCCN)n3cc(CCCC(=O)O)nn3)CC2)nc(N2CCN(C(=O)CCCCCCCCCCNC(=O)[C@H](CCCCN)n3cc(CCCC(=O)O)nn3)CC2)n1	-2	12	-2	-1	-3	nt
CCCCCCC(=O)N1C/C=C\C(c2ccc(OC)cc2)N(Cc2ccc(F)cc2)C(=O)[C@H]1Cc1ccccc1 (some centres undefined)	7	48*	0	-2	-3	44*
CCCCCN=C(N)N/N=C/c1c[nH]c2ccc(OC)cc12	2	80*	9	5	2	66*
Oc1ccccc1N1CCN(c2ccc3ccccc3n2)CC1	-2	54*	4	3	-1	42
C=CCOc1ccc(Br)cc1CNC(C)(C)CO	2	24	3	11	1	nt
CSc1ccc(C(=O)NC2CCSc3ccccc32)cc1 (centres undefined)	-3	3	2	1	1	nt

From PubChem BioAssay
